Results on 24 molecules are retold here after the supplement of paper PMC4840960.

Structures are written as SMILES.

The assay has as its system E18 rat cortical neuron-glia co-culture. The assay can be described thus: myelination (MBP fiber length per Olig2+ nucleus), % of 1 µM DAPT response (DMSO = 0) (% of DAPT); higher = more myelination, active = 50 or more. The note with it: 5 µM; treatment time: 8 days (DIV5-DIV13). The gist of the method:
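Rat cortical co-cultures from E18 tissue were dissociated with papain and plated at 20,000 cells/well on 96-well plates coated with poly-d-lysine/laminin. From DIV5 to DIV13, library compounds were added at 1 or 5 µM in myelination medium. After fixation in 4 % paraformaldehyde, cultures were immunostained for MBP and Olig2 and counterstained with DAPI, and four 10X fields were analysed in each of duplicate wells. The myelination value is the length of continuous straight MBP fibers per Olig2+ nucleus, normalised so that 0.1 % DMSO is 0 and a 1 µM positive control is 100.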
For the molecule `NC(=O)N1c2ccccc2C=Cc2ccccc21` [Carbamazepine], the myelination was 2.05 (inactive).

In the case of `CCOC(=O)[C@H](CCc1ccccc1)N[C@H]1CCc2ccccc2N(CC(=O)O)C1=O` [Benazepril], the myelination is -6.97 (inactive).

As for `C[C@H]1C[C@@H]2[C@H]([C@@H](O)C[C@@]3(C)[C@H]2CC[C@]3(O)C(=O)CO)[C@@]2(C)C=CC(=O)C=C12` [Methylprednisolone], the myelination was 2.01 (inactive).

Consider `CC(=O)[C@H]1CC[C@H]2[C@@H]3CCC4=CC(=O)CC[C@]4(C)[C@H]3CC[C@]12C` [Progesterone], for which the myelination was -38.4 (inactive).

As for `O=C(c1ccc(OCCN2CCCCC2)cc1)c1c(-c2ccc(O)cc2)sc2cc(O)ccc12` [Raloxifene], the myelination was 13.4 (inactive).

For `CN(C)CCOC(C)(c1ccccc1)c1ccccn1` (centres undefined) [Doxylamine], the myelination was -5.08 (inactive).

With `CCOC(=O)O[C@]1(C(=O)OCCl)CC[C@H]2[C@@H]3CCC4=CC(=O)C=C[C@]4(C)[C@H]3[C@@H](O)C[C@@]21C` [Loteprednol etabonate], the myelination was -1.58 (inactive).

Consider `CC(=O)OCC(=O)[C@@]12OC(C)(C)O[C@@H]1C[C@H]1[C@@H]3C[C@H](F)C4=CC(=O)C=C[C@]4(C)[C@@]3(F)[C@@H](O)C[C@@]12C` [Fluocinonide], for which the myelination is -66.2 (inactive).

For `CCCN[C@H]1CCc2nc(N)sc2C1` [Pramipexole], the myelination is -14.4 (inactive).

In the case of `CC(CCc1ccccc1)NCC(O)c1ccc(O)c(C(N)=O)c1` (centres undefined) [Labetalol], the myelination is -9.26 (inactive).

Regarding `CC(C)NCC(O)COc1cccc2[nH]ccc12` (centres undefined) [Pindolol], the myelination was -3.46 (inactive).

As for `CC(=O)N1CCN(c2ccc(OCC3COC(Cn4ccnc4)(c4ccc(Cl)cc4Cl)O3)cc2)CC1` (centres undefined) [Ketoconazole], the myelination was -46.2 (inactive).

In the case of `O=C1C(CC[S+]([O-])c2ccccc2)C(=O)N(c2ccccc2)N1c1ccccc1` (centres undefined) [Sulfinpyrazone], the myelination is -7.44 (inactive).

Take `COc1ccc2cc([C@H](C)C(=O)O)ccc2c1` [Naproxen]: the myelination is -4.96 (inactive).

For the molecule `C[C@@H]1C[C@H]2[C@@H]3C[C@H](F)C4=CC(=O)C(Cl)=C[C@]4(C)[C@@]3(F)[C@@H](O)C[C@]2(C)[C@@]1(O)C(=O)CO` [Halometasone hydrate], the myelination is -30.1 (inactive).

For the molecule `O=C(O)c1cccnc1` [Niacin], the myelination is 7.38 (inactive).

Consider `CCN(CC)CC#CCOC(=O)C(O)(c1ccccc1)C1CCCCC1` (centres undefined) [Oxybutynin], for which the myelination is -5.69 (inactive).

On to `OC(c1cc(C(F)(F)F)nc2c(C(F)(F)F)cccc12)C1CCCCN1` (centres undefined) [Mefloquine], for which the myelination was -31.7 (inactive).

As to `C[C@H]1[C@H](OC(=O)CCC(=O)O)O[C@@H]2O[C@@]3(C)CC[C@H]4[C@H](C)CC[C@@H]1[C@@]24OO3` [Artesunate], the myelination amounted to 189.

For `Clc1ccc2c(c1)CCc1cccnc1C2=C1CCNCC1` [Desloratadine], the myelination was -23.3 (inactive).

In the case of `NC[C@H]1CC[C@H](C(=O)Oc2ccc(CCC(=O)O)cc2)CC1` [Cetraxate], the myelination was -18.2 (inactive).

As for `CN1[C@@H](CC(=O)c2ccccc2)CCC[C@H]1C[C@H](O)c1ccccc1` [Lobeline], the myelination was -19.7 (inactive).

With `CN(Cc1cnc2nc(N)nc(N)c2n1)c1ccc(C(=O)N[C@@H](CCC(=O)O)C(=O)O)cc1` [Methotrexate], the myelination is 195 (active).

Take `O=C1[C@H]2CCCC[C@H]2C(=O)N1CCCCN1CCN(c2nsc3ccccc23)CC1` [Perospirone]: the myelination is -34.5 (inactive).
